PubChem BioAssay (NCATS)
A number with no mark means an inactive call. Activity calls are given as the source filed them. Calls come from the whole dose curve; as a rule, active = well fitted curve in the direction sought with a large enough effect (not every such curve was filed as active); inconclusive = small, poorly fitted or top-dose-only effect, or effect the other way, or another doubt; inactive = no such curve, though single readings can be large or run the other way.

molecular target: Pyruvate kinase PKM (Homo sapiens) (UniProt P14618); assay: qHTS Assay for Activators of Human Muscle Pyruvate Kinase (AID 954); settings: purified human muscle pyruvate kinase, luciferase-coupled luminescence, 1 h; series mostly up to 57.5 µM; activity change, negative = inhibition: at the top concentration;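 note: 0% = uninhibited enzyme and -100% = no enzyme or full thiadiazolimine inhibition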
Method in brief: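 Compound pinned into substrate mix (0.5 mM PEP, 0.1 mM ADP), then 0.1 nM PKM2 added; 1 h, RT. Stop/detection luciferase reagent added, luminescence read. Normalized to no-inhibition and no-enzyme or reference-inhibitor controls.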

Chain of Pyruvate kinase PKM (Homo sapiens) (P14618 whole entry, looked up): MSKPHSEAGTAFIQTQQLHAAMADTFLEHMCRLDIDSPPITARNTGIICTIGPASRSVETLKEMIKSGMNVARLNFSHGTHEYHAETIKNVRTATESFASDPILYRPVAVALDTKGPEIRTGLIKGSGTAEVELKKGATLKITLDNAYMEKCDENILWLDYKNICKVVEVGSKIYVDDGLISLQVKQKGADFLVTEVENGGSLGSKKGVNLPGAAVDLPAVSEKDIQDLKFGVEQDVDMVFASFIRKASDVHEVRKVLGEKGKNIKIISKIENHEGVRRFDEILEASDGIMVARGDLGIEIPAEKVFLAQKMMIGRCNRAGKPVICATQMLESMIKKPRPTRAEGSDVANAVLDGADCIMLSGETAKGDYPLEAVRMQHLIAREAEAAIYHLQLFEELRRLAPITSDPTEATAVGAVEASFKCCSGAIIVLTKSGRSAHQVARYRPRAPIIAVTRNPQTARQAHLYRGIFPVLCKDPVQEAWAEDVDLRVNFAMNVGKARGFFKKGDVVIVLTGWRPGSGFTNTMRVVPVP

Question: `CN1CCc2cc(NC(=O)Nc3cccnc3)ccc21` was tested. Which “activity change, negative = inhibition” value did it give?
Answer: -33.9%

Question: With `Cn1cc(C2=C(c3ccc(Cl)cc3Cl)C(=O)NC2=O)c2ccccc21` as the molecule, how does the “activity change, negative = inhibition” value read?
Answer: -28.4%

Question: For `O=c1[nH]c2cc(C(F)(F)F)ccc2n1-c1cc(C(F)(F)F)ccc1O`, which “activity change, negative = inhibition” value is on record?
Answer: -2.44%

Question: Which “activity change, negative = inhibition” value does the source give for `NCCSSCCN` here?
Answer: -27.5%

Question: Which “activity change, negative = inhibition” value does the source give for `O=C(Nc1cccc(C(=O)Nc2ccc(S(=O)(=O)O)c3cc(S(=O)(=O)O)cc(S(=O)(=O)O)c23)c1)Nc1cccc(C(=O)Nc2ccc(S(=O)(=O)O)c3cc(S(=O)(=O)O)cc(S(=O)(=O)O)c23)c1` here?
Answer: -68.6%

Question: For `CN1CCc2ccccc2Cc2[nH]c3ccccc3c2CC1`, which “activity change, negative = inhibition” value is on record?
Answer: -13.9%

Question: Which “activity change, negative = inhibition” value does the source give for `CCCN(CC1CC1)c1nc(C)nc(Nc2c(Cl)cc(Cl)cc2Cl)c1Cl` here?
Answer: -4.97%

Question: For `N[C@@H](CC(=O)O)C(=O)O`, which “activity change, negative = inhibition” value is on record?
Answer: -11.5%

Question: With `COc1ccc(/C=C/C(=O)Nc2ccccc2C(=O)O)cc1OC` as the molecule, how does the “activity change, negative = inhibition” value read?
Answer: -83.5%

Question: `N#C/C(=C\c1ccc(O)c(O)c1)C(=O)c1ccc(O)c(O)c1` was tested. Which “activity change, negative = inhibition” value did it give?
Answer: -16.1%

Question: Which “activity change, negative = inhibition” value does the source give for `COc1cc(OC)c(/C=C2/C(=O)Nc3ccccc32)c(OC)c1` here?
Answer: -17.8%

Question: How did the “activity change, negative = inhibition” value turn out when `Cn1c(=O)c2[nH]c(-c3ccccc3)nc2n(C)c1=O` was run?
Answer: -8.51%

Question: With `O=C(Nc1ccccc1)c1cc([N+](=O)[O-])ccc1Cl` as the molecule, how does the “activity change, negative = inhibition” value read?
Answer: -41.8%

Question: Which “activity change, negative = inhibition” value does the source give for `N[C@H](CCCP(=O)(O)O)C(=O)O` here?
Answer: -8.68%

Question: Which “activity change, negative = inhibition” value does the source give for `Clc1ccc(N2CCN(Cc3c[nH]c4ncccc34)CC2)cc1` here?
Answer: 22.9%

Question: For `Oc1ccccc1O`, which “activity change, negative = inhibition” value is on record?
Answer: 17.9%

Question: Which “activity change, negative = inhibition” value does the source give for `NCCNC(=O)c1ncsc1-c1cccc(F)c1` here?
Answer: -4.59%

Question: With `Ic1ccc(N2CCN(Cc3c[nH]c4ncccc34)CC2)cc1` as the molecule, how does the “activity change, negative = inhibition” value read?
Answer: 4.56%

Question: How did the “activity change, negative = inhibition” value turn out when `CN(C)c1nc2c(Br)c(Br)c(Br)c(Br)c2[nH]1` was run?
Answer: -26.3%

Question: For `CN=c1nc(-c2ccccc2)n(-c2ccccc2)s1`, which “activity change, negative = inhibition” value is on record?
Answer: -89.5%

Question: Which “activity change, negative = inhibition” value does the source give for `Cc1ccc(O)c(N=Nc2ccccc2)n1` here?
Answer: -113%

Question: `CCCn1c(=O)c2[nH]c(-c3ccc(OCC(=O)NCCN)cc3)nc2n(CCC)c1=O` was tested. Which “activity change, negative = inhibition” value did it give?
Answer: 2.25%

Question: For `NO`, which “activity change, negative = inhibition” value is on record?
Answer: 3.01%

Question: With `CC(C)Cc1ccc([C@H](C)C(=O)O)cc1` as the molecule, how does the “activity change, negative = inhibition” value read?
Answer: -9.28%

Question: `COC1=C(OC)C(=O)c2ccccc2C1=O` was tested. Which “activity change, negative = inhibition” value did it give?
Answer: 7.14%

Question: With `Cc1cc(NC(=O)Nc2ccc3c(ccn3C)c2)sn1` as the molecule, how does the “activity change, negative = inhibition” value read?
Answer: -50.7%

Question: `CCCCCCCC/C=C\CCCCCCCC(=O)NCCO` was tested. Which “activity change, negative = inhibition” value did it give?
Answer: -27%

Question: For `CNCC[C@H](Oc1ccc(C(F)(F)F)cc1)c1ccccc1`, which outcome is on record?
Answer: inactive

Question: With `c1cnc2c(c1)ccc1cccnc12` as the molecule, how does the “activity change, negative = inhibition” value read?
Answer: -11.3%

Question: Which “activity change, negative = inhibition” value does the source give for `NC(N)=NC(=O)c1nc(Cl)c(N2CCCCCC2)nc1N` here?
Answer: -28.4%

Question: With `CCCCN1CCC(n2c(=O)[nH]c3ccccc32)CC1` as the molecule, how does the “activity change, negative = inhibition” value read?
Answer: -19.1%

Question: Which “activity change, negative = inhibition” value does the source give for `O=c1[nH]c2ccccc2n1CCCN1CCN(C(c2ccccc2)c2ccccc2)CC1` here?
Answer: -33.7%
